Source: PubChem BioAssay (EPA / NIEHS)
Values joined by “and” are separate entries in the source; they are usually repeats but may differ in a detail not shown here. Identical values can stand only once. Some compounds were tested as several samples or in several runs, with calls that do not always agree. Active and inactive are the calls of the source. Rule for the calls: active = hit-call score of the fitted dose curve at least 0.9, where 1 is the maximum; inactive = score below 0.9.

Key:
Settings in all cases: mRNA level, 48 h; actives raise or lower the signal
[1] = read-out: Hypoxia-inducible factor 1-alpha (Homo sapiens) (UniProt Q16665); assay: LTEA_HepaRG_HIF1A: Life Technologies and Expression Analysis (LTEA) Assay for Hypoxia-inducible factor 1 (HIF1A) Trancription factor using HepaRG (AID 2283503)
Procedure, shortened: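 Gain- or loss-of-signal HIF1A mRNA changes are fitted against a DMSO baseline. HepaRG cultures receive eight concentrations, highest 100 uM, for 48 h in serum-free induction medium with 0.5% DMSO.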

[2] = read-out: 3-Hydroxy-3-Methylglutaryl-CoA Synthase 2 (HMGCS2), HMGCS2 (gene 3158); assay: LTEA_HepaRG_HMGCS2: Life Technologies and Expression Analysis (LTEA) Assay for 3-Hydroxy-3-Methylglutaryl-CoA Synthase 2 (HMGCS2) using HepaRG (AID 2283504)
Procedure, shortened: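 Readout is HMGCS2 transcript by qRT-PCR, housekeeping-normalised (ACTB/GAPDH/POLR2A) and fitted bidirectionally against 0.5% DMSO. Differentiated HepaRG cells received chemicals 48 h, duplicate wells, eight half-log concentrations topping at 100 uM.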

HGF (gene 3082) = assay: LTEA_HepaRG_HGF: Life Technologies and Expression Analysis (LTEA) Assay for Hepatocyte Growth Facto (HGF) using HepaRG (AID 2283505)
Procedure, shortened: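 HGF transcript was quantified by TaqMan qRT-PCR against three housekeeping genes after 48 h treatment of HepaRG cells. Exposure ran in duplicate over eight half-log steps topping at 100 uM in 0.5% DMSO vehicle.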

[3] = read-out: Insulin Like Growth Factor 1 (IGF1), IGF1 (gene 3479); assay: LTEA_HepaRG_IGF1: Life Technologies and Expression Analysis (LTEA) Assay for Insulin Like Growth Factor 1 (IGF1) using HepaRG (AID 2283506)
Procedure, shortened: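 qRT-PCR readout of IGF1 mRNA, normalized to three housekeeping genes, after 48 h chemical exposure of HepaRG cells. Concentrations: 8-point half-log series, top 100 uM, 0.5% DMSO vehicle. Gain or loss fitted against DMSO baseline.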

[4] = read-out: Intercellular Adhesion Molecule 1 (ICAM1), ICAM1 (gene 3383); assay: LTEA_HepaRG_ICAM1: Life Technologies and Expression Analysis (LTEA) Assay for Intercellular Adhesion Molecule 1 (ICAM1) using HepaRG (AID 2283507)
Procedure, shortened: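 ICAM1 transcript levels measured by qRT-PCR, normalized to three housekeeping genes (ACTB, GAPDH, POLR2A), after 48 h chemical exposure of HepaRG cells. Duplicate eight-point half-log series from 100 uM in 0.5% DMSO; gain or loss fitted against vehicle.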

[5] = read-out: Insulin-like growth factor-binding protein 1 (IGFBP1), IGFBP1 (gene 3484); assay: LTEA_HepaRG_IGFBP1: Life Technologies and Expression Analysis (LTEA) Assay for Insulin-like growth factor-binding protein 1 (IGFBP1) using HepaRG (AID 2283508)
Procedure, shortened: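 Read-out is qRT-PCR transcript level normalized to three housekeeping genes, fitted in both directions against 0.5% DMSO. Differentiated HepaRG cells received eight half-log concentrations (top 100 uM) in duplicate for 48 h in serum-free induction medium.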

[6] = read-out: Interleukin 6 (IL6), IL6 (gene 3569); assay: LTEA_HepaRG_IL6: Life Technologies and Expression Analysis (LTEA) Assay for Interleukin 6 (IL6) using HepaRG (AID 2283509)
Procedure, shortened: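 qRT-PCR read-out of IL6 transcript, normalized to three housekeeping genes, after 48 h chemical exposure of HepaRG cells; 8-point half-log series, top 100 uM, 0.5% DMSO vehicle. Bidirectional curve fitting against DMSO baseline.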

[7] = read-out: Potassium channel subfamily K member 1 (KCNK1), KCNK1 (gene 3775); assay: LTEA_HepaRG_KCNK1: Life Technologies and Expression Analysis (LTEA) Assay for Potassium channel subfamily K member 1 (KCNK1) using HepaRG (AID 2283511)
Procedure, shortened: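 HepaRG, 48 h exposure, 8-pt half-log series top 100 uM, 0.5% DMSO vehicle, duplicates. Readout: KCNK1 transcript by qRT-PCR (Fluidigm array), housekeeping-normalized; bidirectional curve fit relative to DMSO baseline.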

[8] = read-out: Keratin 19 (KRT19), KRT19 (gene 3880); assay: LTEA_HepaRG_KRT19: Life Technologies and Expression Analysis (LTEA) Assay for Keratin 19 (KRT19) using HepaRG (AID 2283512)
Procedure, shortened: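 KRT19 transcript measured by TaqMan qRT-PCR, referenced to three housekeeping genes, after HepaRG cells received test chemicals for 48 h. Eight half-log concentrations, top 100 uM, 0.5% DMSO vehicle; increases and decreases both fitted.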

[9] = read-out: JUN Transcription Factor, JUN (gene 3725); assay: LTEA_HepaRG_JUN: Life Technologies and Expression Analysis (LTEA) Assay for JUN Transcription Factor using HepaRG (AID 2283513)
Procedure, shortened: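 HepaRG, 48 h exposure, 8-pt half-log series top 100 uM, 0.5% DMSO, duplicate. JUN mRNA by qRT-PCR (Fluidigm), housekeeping-normalized (ACTB/GAPDH/POLR2A); bidirectional curve fit vs DMSO baseline.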

[10] = read-out: Lipase C (LIPC), LIPC (gene 3990); assay: LTEA_HepaRG_LIPC: Life Technologies and Expression Analysis (LTEA) Assay for Lipase C (LIPC) using HepaRG (AID 2283514)
Procedure, shortened: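 HepaRG, 48 h exposure, 8-pt half-log series from 100 uM in 0.5% DMSO, duplicates. Readout: LIPC mRNA by Fluidigm qRT-PCR, housekeeping-normalized (ACTB/GAPDH/POLR2A). Gain or loss fitted bidirectionally against DMSO baseline.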

[11] = read-out: Lipoprotein lipase (LPL), LPL (gene 4023); assay: LTEA_HepaRG_LPL: Life Technologies and Expression Analysis (LTEA) Assay for Lipoprotein lipase (LPL) using HepaRG (AID 2283515)
Procedure, shortened: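 HepaRG, 48 h exposure, 8-pt half-log dilutions from 100 uM, 0.5% DMSO vehicle, duplicates; qRT-PCR (Fluidigm array) of LPL mRNA vs housekeeping genes; bidirectional curve fit relative to DMSO baseline.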

[12] = read-out: MicroRNA 122 (MIR122), gene 406906; assay: LTEA_HepaRG_MIR122: Life Technologies and Expression Analysis (LTEA) Assay for MicroRNA 122 (MIR122) using HepaRG (AID 2283516); note: the transcript read is the microRNA miR-122
Procedure, shortened: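 qRT-PCR read-out (TaqMan, Fluidigm array), normalized to three housekeeping genes; HepaRG cells dosed 48 h at 8 concentrations up to 100 uM in 0.5% DMSO, duplicate; gain or loss fitted against DMSO baseline.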

[13] = read-out: matrix metalloproteinase-10 (MMP10), MMP10 (gene 4319); assay: LTEA_HepaRG_MMP10: Life Technologies and Expression Analysis (LTEA) Assay for matrix metalloproteinase-10 (MMP10) using HepaRG (AID 2283517)
Procedure, shortened: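 Transcript levels come from Fluidigm qRT-PCR normalized to three housekeeping genes, with curves fitted bidirectionally against 0.5% DMSO. Human HepaRG cells were dosed for 48 hours at concentrations up to 100 uM.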

MYC, MYC (gene 4609) = assay: LTEA_HepaRG_MYC: Life Technologies and Expression Analysis (LTEA) Assay for MYC using HepaRG (AID 2283518)
Procedure, shortened: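 MYC transcript changes, up or down relative to 0.5% DMSO, from TaqMan qRT-PCR normalized to three housekeeping genes. Human HepaRG cultures received chemicals for 48 h at eight half-log concentrations up to 100 uM, in duplicate.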

[14] = read-out: matrix metalloproteinase-3 (MMP3), MMP3 (gene 4314); assay: LTEA_HepaRG_MMP3: Life Technologies and Expression Analysis (LTEA) Assay for matrix metalloproteinase-3 (MMP3) using HepaRG (AID 2283519)
Procedure, shortened: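 qRT-PCR read-out of MMP3 mRNA (normalised to three housekeeping genes) in HepaRG liver cells after 48 h chemical exposure; 8-point half-log series, top 100 uM, 0.5% DMSO vehicle. Bidirectional curve fitting against DMSO baseline.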

[15] = read-out: Paternally Expressed 10 (PEG10), PEG10 (gene 23089); assay: LTEA_HepaRG_PEG10: Life Technologies and Expression Analysis (LTEA) Assay for Paternally Expressed 10 (PEG10) using HepaRG (AID 2283520);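 for AC50: PEG10 transcript by qRT-PCR normalised to ACTB GAPDH and POLR2A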
Procedure, shortened: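 qRT-PCR read-out: PEG10 mRNA normalised to three housekeeping genes, fitted bidirectionally against 0.5% DMSO vehicle. HepaRG cells received test chemicals for 48 h in serum-free induction medium, 8 points, top 100 uM, half-log steps.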

[16] = read-out: Nuclear factor NF-kappa-B p105 subunit (Homo sapiens) (UniProt P19838); assay: LTEA_HepaRG_NFKB1: Life Technologies and Expression Analysis (LTEA) Assay for Nuclear Factor Kappa B Subunit 1 (NFKB1) using HepaRG (AID 2283521);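 note: differentiated human HepaRG liver cells in serum-free induction medium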
Procedure, shortened: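 NFKB1 transcript was measured by TaqMan qRT-PCR on Fluidigm arrays, normalised to three housekeeping genes and fitted in both directions against 0.5% DMSO. HepaRG cells were dosed in duplicate for 48 h in serum-free induction medium, eight half-log steps from 100 uM.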

[17] = read-out: Protein phosphatase 2A (PPP2R4), PTPA (gene 5524); assay: LTEA_HepaRG_PPP2R4: Life Technologies and Expression Analysis (LTEA) Assay for Protein phosphatase 2A (PPP2R4) using HepaRG (AID 2283522)
Procedure, shortened: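 HepaRG, 48 h exposure, 8-pt half-log series from 100 uM, 0.5% DMSO vehicle, duplicates. Readout: PPP2R4 mRNA, Fluidigm qRT-PCR, housekeeping-normalized. Bidirectional curve fit vs DMSO baseline.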

[18] = read-out: Interleukin 6 Receptor (IL6R), IL6R (gene 3570); assay: LTEA_HepaRG_IL6R: Life Technologies and Expression Analysis (LTEA) Assay for Interleukin 6 Receptor (IL6R) using HepaRG (AID 2283510)
Procedure, shortened: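 HepaRG, 48 h exposure, 8-pt half-log series, top 100 uM, 0.5% DMSO vehicle, duplicates. Read-out: TaqMan qRT-PCR of IL6R transcript, housekeeping-gene normalized. Gain or loss fitted relative to DMSO baseline.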

Sequence of Nuclear factor NF-kappa-B p105 subunit (Homo sapiens) (P19838 whole entry, looked up): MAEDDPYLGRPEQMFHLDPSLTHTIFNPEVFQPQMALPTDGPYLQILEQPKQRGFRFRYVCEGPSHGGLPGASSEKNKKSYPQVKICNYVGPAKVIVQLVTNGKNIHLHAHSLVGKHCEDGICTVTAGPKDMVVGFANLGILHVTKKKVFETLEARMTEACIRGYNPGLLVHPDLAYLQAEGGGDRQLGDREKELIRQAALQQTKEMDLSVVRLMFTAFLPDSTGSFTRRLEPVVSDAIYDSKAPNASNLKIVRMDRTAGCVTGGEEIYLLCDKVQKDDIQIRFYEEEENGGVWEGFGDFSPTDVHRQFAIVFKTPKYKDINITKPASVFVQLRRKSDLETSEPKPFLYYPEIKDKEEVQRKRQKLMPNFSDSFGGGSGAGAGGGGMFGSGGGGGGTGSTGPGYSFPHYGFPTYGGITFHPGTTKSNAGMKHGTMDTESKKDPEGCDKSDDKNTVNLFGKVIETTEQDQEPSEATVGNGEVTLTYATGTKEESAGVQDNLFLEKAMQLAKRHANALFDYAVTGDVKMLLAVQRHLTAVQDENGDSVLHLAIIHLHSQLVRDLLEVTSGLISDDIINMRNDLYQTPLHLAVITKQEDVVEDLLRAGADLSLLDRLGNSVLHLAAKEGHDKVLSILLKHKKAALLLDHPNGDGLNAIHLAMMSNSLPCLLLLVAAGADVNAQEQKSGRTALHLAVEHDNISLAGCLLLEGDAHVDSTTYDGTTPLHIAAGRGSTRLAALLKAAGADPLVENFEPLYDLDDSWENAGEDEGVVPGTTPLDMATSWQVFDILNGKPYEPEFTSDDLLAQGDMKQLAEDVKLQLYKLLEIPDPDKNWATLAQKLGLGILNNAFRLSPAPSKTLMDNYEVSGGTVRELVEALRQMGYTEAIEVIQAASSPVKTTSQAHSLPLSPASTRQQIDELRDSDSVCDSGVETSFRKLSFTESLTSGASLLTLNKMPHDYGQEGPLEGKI
Sequence of Hypoxia-inducible factor 1-alpha (Homo sapiens) (Q16665 whole entry, looked up): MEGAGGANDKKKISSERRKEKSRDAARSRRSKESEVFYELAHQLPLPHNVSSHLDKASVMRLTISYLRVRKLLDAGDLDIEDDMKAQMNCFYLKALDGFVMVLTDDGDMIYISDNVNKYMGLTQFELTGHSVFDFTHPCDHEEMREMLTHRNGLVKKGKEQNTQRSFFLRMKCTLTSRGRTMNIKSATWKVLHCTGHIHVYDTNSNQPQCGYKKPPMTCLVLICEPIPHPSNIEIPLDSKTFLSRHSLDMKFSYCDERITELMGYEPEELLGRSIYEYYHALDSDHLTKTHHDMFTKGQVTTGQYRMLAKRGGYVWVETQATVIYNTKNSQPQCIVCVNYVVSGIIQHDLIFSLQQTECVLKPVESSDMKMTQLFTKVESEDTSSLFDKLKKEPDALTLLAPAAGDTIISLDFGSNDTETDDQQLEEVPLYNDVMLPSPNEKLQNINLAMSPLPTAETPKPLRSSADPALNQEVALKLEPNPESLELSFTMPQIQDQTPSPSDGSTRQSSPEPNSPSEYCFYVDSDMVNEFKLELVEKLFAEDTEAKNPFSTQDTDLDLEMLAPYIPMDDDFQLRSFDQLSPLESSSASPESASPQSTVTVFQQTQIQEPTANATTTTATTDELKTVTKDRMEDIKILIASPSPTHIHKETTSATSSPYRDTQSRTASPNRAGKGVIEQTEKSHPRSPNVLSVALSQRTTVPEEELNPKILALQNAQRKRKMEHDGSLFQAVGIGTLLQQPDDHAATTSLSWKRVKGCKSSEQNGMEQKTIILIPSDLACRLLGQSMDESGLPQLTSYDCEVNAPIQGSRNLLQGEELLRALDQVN

For CC(C)N(C(=O)COc1nnc(C(F)(F)F)s1)c1ccc(F)cc1, the outcome [1] was “inactive”, the AC50 [2] was 50 µM (active) and the outcome (HGF (gene 3082)) was “inactive”. For the same compound, the outcome [3] was “inactive”, the outcome [4] was “inactive” and the outcome [5] was “inactive”. For the same compound, the outcome [6] was “inactive”, the outcome [7] was “inactive” and the outcome [8] was “inactive”. For the same compound, the outcome [9] was “inactive”, the outcome [10] was “inactive” and the outcome [11] was “inactive”. The outcome [12] was “inactive”, the outcome [13] was “inactive” and the outcome (MYC, MYC (gene 4609)) was “inactive”. For the same compound, the outcome [14] was “inactive”, the AC50 [15] was 22.2 µM (active) and the outcome [16] was “inactive”. The AC50 [17] was 31.4 µM (active).
CC(C)(C)C(O)C(Oc1ccc(Cl)cc1)n1cncn1 (stereo not given) was tested, and the outcome [1] was “inactive”, the AC50 [2] was 21 µM (active) and 32.8 µM (active) and 21.6 µM (active) and the outcome (HGF (gene 3082)) was “inactive”. The AC50 [3] was 16 µM (active) and 23.4 µM (active) and 14.4 µM (active), the outcome [4] was “inactive” and the outcome [5] was “inactive”. For the same compound, the outcome [6] was “inactive”, the outcome [7] was “inactive” and the outcome [8] was “inactive”. The outcome [9] was “inactive”, the outcome [10] was “inactive” and the outcome [11] was “inactive”. The outcome [12] was “inactive”, the outcome [13] was “inactive” and the outcome (MYC, MYC (gene 4609)) was “inactive”. For the same compound, the AC50 [14] was 50 µM (active), the outcome [14] was “inactive” and the AC50 [15] was 1.4 µM (active). For the same compound, the outcome [15] was “inactive”, the outcome [16] was “inactive” and the outcome [17] was “inactive”.
In the case of C#CCN1C(=O)COc2cc(F)c(N3C(=O)C4=C(CCCC4)C3=O)cc21, the outcome [1] is reported as “inactive”, the outcome [2] is reported as “inactive” and the outcome (HGF (gene 3082)) is reported as “inactive”. For the same compound, the AC50 [3] was 23.5 µM (active), the outcome [4] was “inactive” and the outcome [5] was “inactive”. For the same compound, the outcome [6] was “inactive”, the outcome [18] was “inactive” and the outcome [7] was “inactive”. The outcome [8] was “inactive”, the outcome [9] was “inactive” and the AC50 [10] was 26.3 µM (active). For the same compound, the outcome [11] was “inactive”, the outcome [12] was “inactive” and the outcome [13] was “inactive”. The outcome (MYC, MYC (gene 4609)) was “inactive”, the outcome [14] was “inactive” and the AC50 [15] was 37.8 µM (active). For the same compound, the outcome [16] was “inactive” and the outcome [17] was “inactive”.
For COc1nn(CSP(=S)(OC)OC)c(=O)s1, the outcome [1] was “inactive”, the outcome [2] was “inactive” and the outcome (HGF (gene 3082)) was “inactive”. For the same compound, the outcome [3] was “inactive”, the outcome [4] was “inactive” and the outcome [5] was “inactive”. The outcome [6] was “inactive”, the outcome [18] was “inactive” and the outcome [7] was “inactive”. The outcome [8] was “inactive”, the outcome [9] was “inactive” and the outcome [10] was “inactive”. The outcome [11] was “inactive”, the outcome [12] was “inactive” and the outcome [13] was “inactive”. The outcome (MYC, MYC (gene 4609)) was “inactive”, the outcome [14] was “inactive” and the outcome [15] was “inactive”. For the same compound, the outcome [16] was “inactive” and the outcome [17] was “inactive”.
In the case of COP(=S)(OC)Oc1ccc(SC)c(C)c1, the outcome [1] is reported as “inactive”, the outcome [2] is reported as “inactive” and the outcome (HGF (gene 3082)) is reported as “inactive”. The outcome [3] was “inactive”, the outcome [4] was “inactive” and the outcome [5] was “inactive”. The outcome [6] was “inactive”, the outcome [18] was “inactive” and the outcome [7] was “inactive”. The outcome [8] was “inactive”, the outcome [9] was “inactive” and the outcome [10] was “inactive”. The outcome [11] was “inactive”, the outcome [12] was “inactive” and the outcome [13] was “inactive”. The outcome (MYC, MYC (gene 4609)) was “inactive”, the AC50 [14] was 50 µM (active) and the AC50 [15] was 9.92 µM (active). For the same compound, the outcome [16] was “inactive” and the outcome [17] was “inactive”.
